# A selection: hits, their analogues and other compounds. The true share with any hit is near 10%.
# G9a block – blocks human histone lysine methyltransferase G9a | G9a H3K9 monomethylation, AlphaScreen, 2 h | Potency, µM (series often up to 102 µM), inactives show at the top dose activity, negative = inhibition, actives largely listed as inhibitors | actives 8.8% (n = 350,000) | AID 504332; further: on the % scale 0 is the no-effect control and ±100 the full control effect; nearly all actives have a fitted effect of over 75% in size
#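 Compounds were preincubated with 20 nM G9a for 15 min, after which biotinylated H3K9 peptide (500 nM) and SAM (20 uM) started a 2 h room-temperature reaction. Monomethylated product was quantified by antibody-based AlphaScreen chemiluminescence.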
# GLS inh – inhibitors of human glutaminase (GLS) | O94925 | GLS enzymatic activity, qHTS titration | Potency, µM (titrated, usually from 45.5 µM), for the others: at the highest dose activity change, negative = inhibition, hits mostly inhibitors | actives 0.21% (n = 410,000) | AID 624170; further: on the % scale 0 is the no-effect control and ±100 the full control effect
# Target sequence (O94925 whole entry, looked up): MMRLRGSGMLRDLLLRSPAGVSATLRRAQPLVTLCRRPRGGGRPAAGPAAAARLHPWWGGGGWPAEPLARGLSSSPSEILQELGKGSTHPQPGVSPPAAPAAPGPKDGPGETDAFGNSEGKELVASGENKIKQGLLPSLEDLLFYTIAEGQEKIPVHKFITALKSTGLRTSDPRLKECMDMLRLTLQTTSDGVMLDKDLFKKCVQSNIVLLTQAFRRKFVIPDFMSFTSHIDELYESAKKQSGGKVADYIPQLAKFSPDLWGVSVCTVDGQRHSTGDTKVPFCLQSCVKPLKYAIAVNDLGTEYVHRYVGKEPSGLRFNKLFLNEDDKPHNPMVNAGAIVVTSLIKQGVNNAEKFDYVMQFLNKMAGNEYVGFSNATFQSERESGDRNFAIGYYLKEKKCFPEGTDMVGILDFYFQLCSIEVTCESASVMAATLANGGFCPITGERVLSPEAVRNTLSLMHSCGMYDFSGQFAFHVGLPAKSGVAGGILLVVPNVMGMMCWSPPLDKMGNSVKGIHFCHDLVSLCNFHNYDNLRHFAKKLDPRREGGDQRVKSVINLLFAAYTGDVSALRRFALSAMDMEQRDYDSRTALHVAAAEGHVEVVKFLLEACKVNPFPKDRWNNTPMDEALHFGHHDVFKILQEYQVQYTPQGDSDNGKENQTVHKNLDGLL
#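 Human kidney-isoform GLS in 45 mM KH2PO4 pH 8.2, 0.02% Tween-20, with compound, started with 1mM L-Glutamine (added stock). Glutamate oxidase/HRP/Amplex red coupled fluorescence read at start and after 30 min at RT.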
# JMJD2A Tudor – blocks the human JMJD2A Tudor domain; Potency, µM (doses to about 114 µM), for inactives: at the highest dose activity change, negative = inhibition, actives largely listed as inhibitors; AlphaScreen JMJD2A-Tudor / H3K4me3 peptide binding; actives 4.4% (n = 390,000); O75164; AID 504339; further: on the % scale 0 is the no-effect control and ±100 the full control effect; nearly all actives have a fitted effect of over 50% in size
# BAZ2B inh – inhibitors of human BAZ2B bromodomain. Q9UIF8. Potency, µM (highest dose often 114 µM), for the others: at the top dose activity change, negative = inhibition, hits mostly inhibitors. AlphaScreen BAZ2B-H3K14Ac peptide displacement. actives 4.4% (n = 360,000); further: on the % scale 0 is the no-effect control and ±100 the full control effect; nearly all actives have a fitted effect of over 60% in size
#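 Inhibition is scored as reduced AlphaScreen emission. The BAZ2B/b-H3(5-23)K14Ac complex (50 nM each) in PBS pH 7.4, 0.01% Tween-20 meets compound (up to 110 uM) for 30 min at RT before bead addition.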
# HP1b chromo inh – inhibitors of HP1-beta chromodomain binding to methylated histone tails; P83916; AlphaScreen HP1-beta / biotin-H3K9me3 peptide binding; Potency, µM (doses to about 114 µM), for inactives: at the top dose activity change, negative = inhibition, actives largely listed as inhibitors; actives 0.56% (n = 390,000); further: nearly all actives have a fitted effect of over 70% in size
#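 HP1-beta protein (50 nM final) preincubated 30 min at room temperature with biotinylated H3(1-18)K9me3 peptide (50 nM) in PBS pH 7.4, 0.01% Tween-20, then compound added for 30 min. AlphaScreen streptavidin donor/nickel chelate acceptor beads (10 ug/mL final), 30 min dark, luminescence read.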
# L3MBTL1 inh – L3MBTL1 (human) inhibition. AID 485360. actives 0.66% (n = 230,000). AlphaScreen L3MBTL1–H3K9me1 peptide binding. Q9Y468. Potency, µM (series often up to 57.1 µM), inactives show at the highest dose activity, negative = inhibition, hits mostly inhibitors; further: on the % scale 0 is the no-effect control and ±100 the full control effect; nearly all actives have a fitted effect of over 60% in size
#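 L3MBTL1 (50 nM) pre-complexed 30 min with biotinylated H3(1-15)K9me1 peptide (75 nM), then compounds added for 30 min at room temperature; AlphaScreen streptavidin donor/nickel chelate acceptor beads (10 ug/mL final) read after 30 min dark incubation.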
# Active calls of the source: *; ? = inconclusive; nt = no result given; [ ] = remark or other dose. The call rests on the fitted dose curve; in most records, active means well fitted curve in the direction sought with a large enough effect; inconclusive means small, poorly fitted or top-dose-only effect, or another doubt; inactive means no such curve, though single readings can be large; an effect the other way counts as inactive or inconclusive. Potency means the concentration at half of the fitted maximal effect.
SMILES,G9a block,GLS inh,JMJD2A Tudor,BAZ2B inh,HP1b chromo inh,L3MBTL1 inh
c1ccc2nc3ccccc3cc2c1,31%[59 µM],nt,nt,nt,nt,nt
Cc1ccc(C2(C)NC(=O)N(CC(=O)Nc3ccc(Cl)c(S(=O)(=O)N4CCCCC4)c3)C2=O)cc1 (stereo not given),40µM*,-1%,-27%,-2%,16%,-9%
CC(C)(C)c1nnc(NC(=O)C2CC(=O)N(CCc3ccc(F)cc3)C2)s1 (stereo not given),32µM*,6%,-16%,8%,-16%,nt
COc1ccc(Cn2ccnc2SCC(=O)Nc2ccccc2F)cc1,?,1%,-17%,?,7%,nt
C/C(=N\Nc1ccccc1[N+](=O)[O-])c1ccc(N2CCOCC2)cc1,-27%,0%,?,1µM*,10µM*,-24%
CCSc1nc(N)c2c3c(sc2n1)CN(C)CC3,45µM*,nt,nt,7%,nt,0%
CCOC(=O)c1ccc(N=c2sc(C(=O)OC)cc(=O)n2Cc2ccco2)cc1,40µM*,-3%,?,?,3%,-9%
CCS(=O)(=O)N1Cc2ccccc2CC1C(=O)NC(C)C12CC3CC(CC(C3)C1)C2 (stereo not given),14µM*,-12%,-7%,-7%,26%,nt
Cc1cccc(NC(=O)C2CCCN(S(=O)(=O)c3cnc[nH]3)C2)c1C (stereo not given),-36%[59 µM],-2%,-13%,-14%,23%,nt
Cc1nc2ccc(S(=O)(=O)N(CC(=O)Nc3cccc(Cl)c3)Cc3ccccc3)cc2s1,17%[59 µM],-12%,-26%,-3%,31%,nt
O=C(NCc1ccccc1Cl)C(=O)NCC(c1cccs1)S(=O)(=O)c1ccccc1 (stereo not given),7%[59 µM],-2%,-16%,-6%,5%,nt
CC(C)(C)N(Cc1ccccc1)C(=O)c1ccc(Cl)cc1[N+](=O)[O-],?,-1%,?,?,-24%,-24%
CCN(c1ccc(NC(=O)COC(=O)CCc2cc(OC)c(OC)c(OC)c2)cc1)C(C)C,25µM*,56%,?,-38%,?,-20%
CCCN(CCC)CCNc1c(N2CCN(C(=O)OCC)CC2)c(=O)c1=O,79µM*,4%,0%,8%,22%,nt
Cn1cccc1C(=O)N1CCC2(CCN(C(=O)Nc3cccc(F)c3)CC2)CC1,-30%[12.7 µM],nt,nt,nt,nt,nt
COc1ccc(-n2c(C)cc(C(=O)CCl)c2C)cc1,56µM*,-1%,?,45µM*,0%,nt
Cc1ccc(C(=O)/C=C/c2ccccc2[N+](=O)[O-])cc1,?,0%,?,?,?,-23%
Cc1c(Cl)cccc1NS(=O)(=O)c1ccc(NS(=O)(=O)c2ccc3c(c2)OCCO3)cc1,?,17%,-11%,-11%,2%,nt
COc1cc(C(=O)Oc2c(CN3CCOCC3)cc(Cl)c3cccnc23)cc(OC)c1OC,-16%,-12%,56µM*,20µM*,17%,nt
O=S(=O)(c1c(F)cccc1F)N1CCN(C(=S)NCc2ccc3c(c2)OCO3)CC1,32µM*,-15%,-11%,-29%,-6%,7%
C/C(=N\NC(=O)c1ccccc1F)c1ccc2c(c1)Nc1ccccc1S2,?,7%,-19%,-1%,17%,-7%
O=C(Cn1c(=O)n(-c2ccccc2)c(=O)c2ccc(C(=O)NCc3ccc4c(c3)OCO4)cc21)Nc1ccc(Br)cc1F,1%[59 µM],-5%,6%,nt,35%,nt
COc1ccc(/C=N/N=C2/NC(=O)C(CC(=O)O)S2)cc1OS(=O)(=O)c1ccccc1 (stereo not given),?,4%,-5%,-29%,34%,-5%
CCN(CC)S(=O)(=O)c1cccc(NC(=O)CSc2nnc(N)s2)c1,18µM*,4%,-19%,-17%,22%,-10%
COc1cccc(CNCC(=O)NC(=O)NC2CCCC2)c1,nt,-14%,22µM*,nt,?,3%
SMILES,G9a block,GLS inh,JMJD2A Tudor,BAZ2B inh,HP1b chromo inh,L3MBTL1 inh
Cc1ccc(C(=O)c2c3ccc(C(F)(F)F)cc3[n+]([O-])n2CCC(N)=O)cc1,nt,1%,-30%,-4%,15%,-2%
COc1ccc(N2CCCC2)c(NC(=O)COc2ccccc2Cl)c1,35µM*,-20%,-13%,?,-7%,nt
S=c1[nH]nc(-c2c[nH]c3ccccc23)o1,?,8%,?,-15%,55%,nt
Cc1ccccc1-n1c(N)c(C(=O)Nc2ccc(F)cc2)sc1=S,11µM*,0%,-13%,-4%,-11%,7%
CCN1CCOC(=O)C1CC(=O)Nc1cc(Cl)ccc1OC (stereo not given),7.9µM*,1%,-24%,-11%,2%,nt
Nc1nn2c(-c3ccccc3)cc(=O)[nH]c2c1N=Nc1ccc(Br)cc1,18%[59 µM],6%,28µM*,-37%,?,-2%
COc1ccc2[nH]cc(CCNc3ncncc3-c3ccc(C(=O)N(C)C)cc3)c2c1,-27%[0.501 µM],nt,nt,nt,nt,nt
C/C(=N\NC(=O)CNc1cccc(C(F)(F)F)c1)c1ccc(Br)cc1,-43%[59 µM],-5%,2%,-8%,22%,-7%
Cc1cc(-c2ccc(N=Nc3c(S(=O)(=O)O)cc4cc(S(=O)(=O)O)cc(N)c4c3O)c(C)c2)ccc1N=Nc1c(S(=O)(=O)O)cc2cc(S(=O)(=O)O)cc(N)c2c1O,?,16%,nt,1.4µM*,nt,0.2µM*
COc1cccc(C2CC(=O)Nc3c2c(=O)n(C)c2ncnn32)c1OC (stereo not given),-14%[59 µM],-15%,-3%,-32%,6%,nt
CCN(CC)c1ccc(SS(=O)(=O)O)cc1,5µM*,36%,56µM*,?,-22%,?
Cc1ccc(S(=O)(=O)c2nc(-c3cccc(C)c3)oc2N2CCCCC2)cc1,?,-1%,-20%,-31%,8%,nt
Cc1ccc(NC(=O)CCn2c(=O)c3cccn3c3ccccc32)c(Cl)c1,-26%[59 µM],4%,-28%,-19%,26%,nt
Cc1cc(-c2n[nH]c(=S)n2-c2ccccc2)nn1C,8.9µM*,2%,3.2µM*,-11%,26%,0%
CC(Sc1nnc(CC(C)c2ccccc2)n1N)C(N)=O (stereo not given),13%,-9%,2%,-24%,52%,nt
O=C(CSc1ccccc1C(=O)O)NC1CCCCCCC1,-39%[59 µM],13%,4%,4%,62%,nt
O=C1N/C(=C/c2ccc(N3CCCC3)cc2)C(=O)N1c1ccccc1,-3%[59 µM],-1%,-4%,-2%,24%,4%
O=C(NCCCc1nc2ccccc2n1Cc1ccc(Cl)cc1)c1ccco1,-23%[59 µM],-6%,-17%,?,45%,nt
O=C(CN1CCCCCC1)N/N=C/c1cccc(Cl)c1,?,9%,79µM*,50µM*,4%,5%
